A selection: hits, their analogues and other compounds. The true share with any hit is near 19%.
HT1080-NT tox: kills 2HG-producing HT-1080-NT fibrosarcoma cells; HT-1080-NT fibrosarcoma viability, CellTiter-Glo ATP luminescence, 48 h; hit rate 1.6% among 360,000; Potency, µM (doses to about 46.1 µM), for the others: top-dose activity, negative = less viability, actives largely listed as cytotoxic;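 further: NT is the 2HG producing partner of a matched IDH1 knockdown line; 0% = DMSO-treated cells and -100% = media-only wells without cells; nearly all actives have a fitted effect of over 55% in size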
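HT-1080-NT fibrosarcoma cells (2HG-overproducing), 750 cells/well in RPMI with 5% FBS, dosed after 2 h and incubated 48 h at 37C. CellTiter-Glo luminescence normalized to DMSO and no-cell wells; concentration-response curves fitted and classed.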
HT1080 IDH1KD tx: kills HT-1080 cells with IDH1 knockdown. HT-1080 IDH1 knockdown viability, ATP luminescence, 48 h. Potency, µM (series often up to 46.1 µM), for the others: at the top dose activity, negative = toxicity, hits mostly cytotoxic. hit rate 2% among 360,000;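 further: 0% = DMSO wells and -100% = cell-free medium wells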
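Assay cells: HT-1080 with IDH1 knockdown, 750 per well, RPMI/5% FBS. Exposure: 48 h at 37 °C following 2 h pre-incubation. Read: CellTiter-Glo luminescence; fitted concentration-response, curve class assigned.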
KB-V1 MDR tox: kills drug-selected multidrug resistant KB-V1 cells; hit rate 3.4% among 400,000; Potency, µM (doses to about 46.1 µM), hits mostly cytotoxic; AID 1347076; KB-V1 MDR cells viability, CellTiter-Glo, 72 h; further: nearly all actives have a fitted effect of over 60% in size
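Luminescent ATP read-out (CellTiter-Glo, 10 min) measures survival of drug-selected KB-V1 MDR cells after 72 h, 37 degrees C compound exposure. Medium: phenol-red-free DMEM, 10% FBS. Values from fitted concentration-response curves.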
TDP1 cell noCPT: qHTS for Inhibitors of human tyrosyl-DNA phosphodiesterase 1 (TDP1): qHTS in cells in absence of CPT | Potency, µM (doses to about 46.2 µM), for the others: at the top dose activity change, negative = growth inhibition, most hits filed as inhibitors | DT40 Tdp1-/- hTDP1 cells, no CPT, ATP luminescence, 48 h | hit rate 15% among 420,000; further: nearly all actives have a fitted effect of over 55% in size
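Readout: luminescence from CellTiter-Glo after 30 min in the dark at RT. Cells: DT40 Tdp1-/- with stable hTDP1, 400/well. Exposure: compounds alone, ≥48 hr, 37 °C.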
TDP1 cell CPT: growth inhibition of DT40 Tdp1-/-;hTDP1 cells with camptothecin (screen for TDP1 inhibitors); Potency, µM (highest dose often 46.2 µM), inactives show at the top dose activity change, negative = growth inhibition, actives largely listed as inhibitors; AID 686979; chicken DT40 Tdp1-/-;hTDP1 cells + 20 nM CPT, ATP luminescence, 48 h; hit rate 12% among 420,000; further: nearly all actives have a fitted effect of over 55% in size
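Cell growth measured by CellTiter-Glo luminescence after a minimum 48 h, 37 C compound exposure with 20 nM CPT in Tdp1-knockout DT40 cells stably expressing hTDP1, seeded 400/well; qHTS titration format.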
KB-3-1 tox: KB-3-1 parental cell cytotoxicity; KB-3-1 viability, CellTiter-Glo ATP luminescence, 72 h; Potency, µM (doses to about 46.1 µM), most hits filed as cytotoxic; hit rate 1.4% among 400,000; AID 1347075; further: nearly all actives have a fitted effect of over 60% in size
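Multi-concentration cytotoxicity screen in KB-3-1 cells grown in DMEM lacking phenol red with 10% FBS. After 72 h at 37 °C with compound, ATP-dependent luminescence was recorded.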
* hit, by the source's call; i = inactive; ? = inconclusive; · = no result shown; [ ] = another dose, or the depositor's remark. The call rests on the fitted dose curve; in most records, active means well fitted curve in the direction sought with a large enough effect; inconclusive means small, poorly fitted or top-dose-only effect, or another doubt; inactive means no such curve, though single readings can be large; an effect the other way counts as inactive or inconclusive. Unless noted, on the % scale 0 is the no-effect control and ±100 the full control effect; potency means the concentration at half of the fitted maximal effect.

SMILES	HT1080-NT tox	HT1080 IDH1KD tx	KB-V1 MDR tox	TDP1 cell noCPT	TDP1 cell CPT	KB-3-1 tox
Cc1ccc(NC(=O)CS(=O)CC(=O)N(CC(=O)NC(C)(C)C)c2cccc(C)c2C)cc1 (configuration not stated)	1%	4%	i	-23%	8%	i
Cn1cnnc1SCC(=O)Nc1ccc(C#N)cc1	·	·	i	1%	-2%	i
CN(c1cccc(Cl)c1)S(=O)(=O)c1cccc(C(=O)Nc2ccc3c(c2)CCC3)c1	-11%	-18%	?	12µM*	23µM*	i
CCCC(=O)Nc1sc(Cc2ccccc2)c(C)c1C(N)=O	-9%	-17%	i	23µM*	?	i
COC(=O)C1CCN(Cc2ccc3c(c2)CN(C(=O)c2cc(C4CC4)on2)CCO3)CC1	·	·	·	-19%	16%[9.04 µM]	·
Cc1ccc(NC(=S)N(CCCN2CCC(C)CC2)Cc2ccco2)cc1C	-9%	-25%	23µM*	?	?	i
O=C(Nc1cccc(-c2nnc(-c3ccccc3)o2)c1)c1ccc(Br)o1	-22%	?	21µM*	?	18µM*	i
COCCCNC(=O)/C(C#N)=C/c1c(N2CCN(C)CC2)nc2ccccn2c1=O	0%	0%	i	-29%	3%	i
Cn1cc(S(=O)(=O)N2CCCCCC2)cc1C(=O)Nc1ccc(Cl)c(C(F)(F)F)c1	·	·	i	-26%	0%	i
COc1ccc(/C=N/NC(=O)CNC(=O)COc2ccccc2)cc1	25%	27%	i	-16%	-6%	i
COc1cccc(NC(=O)CCC2CCN(C(=O)C(OC)c3ccccc3)CC2)c1 (configuration not stated)	1%	3%	?	21µM*	16µM*	i
CCOc1cc(N2CCOCC2)c(OCC)cc1NC(=O)COC(=O)c1ccc(Cl)nc1	1%	17%	i	-20%	-17%	i
Cc1cc(NC(=O)/C(C#N)=C/c2ccc(-c3ccc(SC(F)F)cc3)o2)n(-c2ccccc2)n1	7%	4%	i	18µM*	?	i
CCc1ccc(NC(=O)C(=O)NCC(c2cccnc2)N2CCN(Cc3ccccc3)CC2)cc1 (configuration not stated)	·	·	i	8.2µM*	12µM*	i
CNc1snc(C)c1C(=O)OCC(=O)c1ccc(Cl)cc1	-20%	?	i	9.2µM*	13µM*	i
O=C(NC1CC1)c1ccc2c(c1)N(Cc1ccccc1)CCS2	-6%	-13%	i	-21%	?	i
CSCC[C@@H](C(=O)NCCCCCCCCCCC(=O)N1CCNCC1)n1cc(CCO)nn1	3%	6%	i	?	-24%	i
COc1cccc(CSc2nc3n(n2)C(c2cccc(F)c2)C(C(=O)Nc2ccccc2C)=C(C)N3)c1 (configuration not stated)	·	·	?	-3%	4%	i
CCOc1ccc(S(=O)(=O)NCc2cccnc2)cc1C	17%	4%	i	-7%	2%	i
CN(C)c1ccc(/C=C/c2cc3ccccc3cn2)cc1	·	·	i	0.45µM*	0.45µM*	1.5µM*
CCS(=O)(=O)NC(C)C(c1cccs1)N1CCN(C)CC1 (configuration not stated)	5%	13%	i	-5%	-12%	i
CN(C)C(=O)CNc1ccn2nc(-c3cccc(OCCN4CCOCC4)c3)cc2n1	-1%	14%	i	-27%	11%	i
CCN(CC)C(=O)c1sc2c(c1C)c(=O)n(-c1ccc(OC)cc1OC)c(=O)n2Cc1cc(C)ccc1C	·	·	i	?	?	i
COc1ccc(-n2c(=O)c3c(c4cc(OC)ccc4n3C)n(CCC(C)C)c2=O)cc1	·	·	i	-29%	-26%	i
CC(C)C[C@@H](CN1CCCC1CN1C(=S)NC[C@@H]1Cc1ccc(O)cc1)N1C[C@H](Cc2ccccc2)N(CC2CCCCC2)C1=S (some centres not stated)	-22%	?	?	?	?	?
CCC1C(=O)NCCN1Cc1ccc2c(c1)CN(Cc1cccc(OC)c1)CCO2 (configuration not stated)	·	·	·	-4%	12%[9.04 µM]	·
CCOc1ccccc1OCC(=O)Nc1cc(S(=O)(=O)N2CCCCC2)ccc1N1CCN(CC)CC1	-3%	-2%	?	16µM*	23µM*	i
CC(=O)c1c(C)[nH]c(C(=O)OCC(=O)Nc2ccc(Cl)c(S(=O)(=O)N(C)C)c2)c1C	?	23µM*	?	9.2µM*	7.3µM*	?
CCCCC[C@H](O)/C=C/[C@@H]1[C@H]2C/C(=C/CCCC(=O)O)O[C@H]2C[C@H]1O	·	·	·	-1%	12%	·

Screening data (PubChem)
